USP28 inh: blocks human USP28 ubiquitin-rhodamine cleavage. Q96RU2. 3% of 47,000 active. purified USP28, Ub-rhodamine cleavage fluorescence, 30 min. inhibition, % at 25 µM. AID 1645857
USP17 inh: human USP17-like deubiquitinase inhibition; A8MUK1; purified USP17, Ub-rhodamine cleavage fluorescence, 3 h; inhibition, % at 50 µM; 6.5% of 47,000 active
USP30 inh: human USP30 deubiquitinase inhibition; purified USP30, Ub-rhodamine cleavage fluorescence; inhibition, % at 25 µM; 5.3% of 47,000 active; AID 1645860; Q70CQ3
OTUD3 block: blocks human OTUD3 ubiquitin-rhodamine cleavage; purified OTUD3, Ub-rhodamine fluorescence, 2 h; inhibition, % at 25 µM; 0.7% of 47,000 active; AID 1645858; Q5T2D3
Numbers stand for hits. A selection: hits, their analogues and other compounds. The true share with any hit is near 11%. Cut-off read from the data, not from the text of the source: active = inhibition above about 30%; inactive = the rest.

COc1ccc2c(c1)C(=O)N(CCc1ccc(S(=O)(=O)NC(=O)NC3CCCCC3)cc1)C(=O)C2(C)C was read as USP28 inh inactive, USP17 inh inactive, USP30 inh 47 and OTUD3 block inactive.
`CN1C[C@@]23CN(C(=O)c4cnccn4)C[C@@H](C[C@@H]2S1(=O)=O)O3` gave USP28 inh inactive, USP17 inh inactive, USP30 inh 32 and OTUD3 block inactive.
`Cc1ccc(C(=O)c2cn(CC(=O)Nc3ccccc3)c3ccc(C)cc3c2=O)cc1` gave USP28 inh inactive, USP17 inh 53.0, USP30 inh inactive and OTUD3 block inactive.
For O=C(Nc1c(C(=O)N2CCN(c3ncccn3)CC2)oc2ccccc12)c1ccc(F)cc1 the results were USP28 inh inactive, USP17 inh inactive, USP30 inh inactive and OTUD3 block inactive.
O=c1c2c(ccn1Cc1nc(C3CC3)no1)ccn2Cc1cccnc1 was read as USP28 inh 30.8, USP17 inh inactive, USP30 inh inactive and OTUD3 block inactive.
Screening Cc1ccc(-c2cc(-c3ccc(F)cc3)[nH]c(=O)c2C#N)cc1 returned USP17 inh 67 and OTUD3 block inactive.
`COc1cccc(-n2c(SCC(=O)N3CCc4ccccc43)nnc2-c2cccnc2)c1` gave USP28 inh inactive, USP17 inh inactive, USP30 inh inactive and OTUD3 block inactive.
c1ccc(CSc2nc3ccccc3n3cnnc23)cc1 was read as USP28 inh inactive, USP17 inh inactive, USP30 inh inactive and OTUD3 block inactive.
Screening Cc1cccc(C)c1NC(=O)C(C)n1c(C)nc2onc(C)c2c1=O (stereo not drawn) returned USP28 inh inactive, USP30 inh 43.4 and OTUD3 block inactive.
COc1ccccc1[C@]1(C(=O)N2CCOCC2)C[C@H]1COc1ccccc1 was read as USP28 inh inactive, USP17 inh inactive, USP30 inh inactive and OTUD3 block inactive.
CNC(=O)CN(C)c1ncnc2scc(-c3ccc(F)cc3)c12 was read as USP28 inh inactive, USP17 inh inactive, USP30 inh inactive and OTUD3 block inactive.
O=S(=O)(NC1CCCc2ccccc21)c1ccc(F)cc1 (stereo not drawn) was read as USP28 inh inactive, USP17 inh inactive, USP30 inh 34 and OTUD3 block inactive.
Screening C[C@@H]1CCC2[C@]3(C)COC(C)(C)O[C@H]3CC[C@]2(C)[C@]12CCC(CO)(CCO)O2 (stereo partly drawn) returned USP28 inh inactive, USP17 inh inactive, USP30 inh inactive and OTUD3 block inactive.
Screening Cc1cc(Cl)ccc1OCC(=O)NCC(c1cccs1)N(C)C (stereo not drawn) returned USP28 inh inactive, USP17 inh inactive, USP30 inh inactive and OTUD3 block inactive.
`O=C(NCc1ccccc1Cl)c1ccc2cn[nH]c2c1` gave USP28 inh 55.5, USP17 inh inactive, USP30 inh inactive and OTUD3 block inactive.
COc1cc(=O)c(C(=O)Nc2ccc(C#N)cc2)nn1-c1cccc(F)c1 was read as USP28 inh 43, USP17 inh 64, USP30 inh inactive and OTUD3 block inactive.
`COc1ccc(Cc2nc(-c3ccc4nncn4c3)no2)c(Cl)c1` gave USP28 inh 41, USP17 inh inactive, USP30 inh inactive and OTUD3 block inactive.
COc1ccccc1OCCNC(=O)c1cc(C2CC2)nc2c1cnn2C(C)C was read as USP28 inh 61, USP17 inh inactive, USP30 inh inactive and OTUD3 block inactive.
For CCOc1ccccc1NC(=O)CNc1cc(C(F)(F)F)ccc1N1CCOCC1 the results were USP28 inh inactive, USP17 inh inactive, USP30 inh 33.0 and OTUD3 block inactive.
Cc1cc(=O)n2[nH]c(CNc3cccc(Cl)c3)nc2n1 was read as USP28 inh inactive, USP17 inh inactive, USP30 inh inactive and OTUD3 block inactive.
COc1cc2cc(C(=O)NCC(=O)Nc3nc4ccccc4s3)n(C)c2cc1OC was read as USP28 inh inactive, USP17 inh 33, USP30 inh inactive and OTUD3 block inactive.
For CCOc1ncccc1C(=O)OCC(=O)c1ccc(C)c(C)c1 the results were USP28 inh 38, USP17 inh inactive, USP30 inh inactive and OTUD3 block inactive.
For CCOc1ccc(C2C3=C(CCCC3=O)Nc3nc4ccccc4n32)cc1OC (stereo not drawn) the results were USP28 inh inactive, USP17 inh inactive, USP30 inh inactive and OTUD3 block inactive.

Screening results deposited in PubChem BioAssay by Buhrlage Lab, Dana-Farber Cancer Institute and Novartis Institutes for BioMedical Research (Cambridge, Mass).
